# Source: PubChem BioAssay (National Center for Advancing Translational Sciences (NCATS))
# WRN inhibitor: inhibitors of human WRN helicase; WRN helicase unwinding, fluorescent forked duplex, kinetic; 0.46% of 360,000 active; Q14191; Potency, µM (top dose mostly 114 µM), for inactives: top-dose activity change, negative = inhibition, usual class: inhibitors; further: potency means the concentration at half of the fitted maximal effect; on the % scale 0 is the no-effect control and ±100 the full control effect; nearly all actives have a fitted effect of over 55% in size
#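 Enzyme (20 nM final) and test compound sit together 15 min at room temperature before substrate addition. Substrate is a single-forked duplex oligonucleotide (100 nM) labelled with fluorophore and quencher, with 2 mM ATP; helicase unwinding raises red fluorescence, read kinetically.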
# TCR activator: activators of T cell receptors. primary human leukocytes, anti-CD3, IL-2 HTRF, 48 h. Potency, µM (titrated, usually from 9.22 µM), for the others: at the top dose activation of IL-2 secretion, actives largely listed as activators. 330,000 tested, under 10 active. AID 504894; further: % of control where 0% means no effect
#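 48 hr co-incubation of compounds, a-CD3 beads and primary human leukocytes; IL-2 quantified homogeneously by HTRF with anti-IL-2 K and d2 conjugates.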
# PI5P4Ka inh: blocks human PI5P4K alpha kinase activity | max response, % | P48426 | 1.2% of 330,000 active | PI5P4Kalpha enzyme, ADP-Glo luminescence, 60 min; active compounds read low; active means max response of -50% or lower; inconclusive means between -30% and -50%; inactive means -30% or higher; further: value at the top dose of about 77 µM; on the % scale 0 is the no-effect control and ±100 the full control effect
#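 Compounds were pin-transferred onto PI5P4Kalpha and substrate in HEPES pH 7.4 buffer with EGTA, CHAPS and 5% DMSO. ATP (5 microM final) started the reaction, which ran 60 minutes at room temperature before ADP-Glo detection.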
# VDR inhibitor: blocks the human vitamin D receptor; P11473; VDR-SRC2-3 peptide fluorescence polarization, 2 h; Potency, µM, for the others: max response, negative = inhibition, actives largely listed as inhibitors; 0.93% of 400,000 active; AID 504847; further: potency means the concentration at half of the fitted maximal effect; on the % scale 0 is the no-effect control and ±100 the full control effect
# Target sequence (P11473 whole entry, looked up): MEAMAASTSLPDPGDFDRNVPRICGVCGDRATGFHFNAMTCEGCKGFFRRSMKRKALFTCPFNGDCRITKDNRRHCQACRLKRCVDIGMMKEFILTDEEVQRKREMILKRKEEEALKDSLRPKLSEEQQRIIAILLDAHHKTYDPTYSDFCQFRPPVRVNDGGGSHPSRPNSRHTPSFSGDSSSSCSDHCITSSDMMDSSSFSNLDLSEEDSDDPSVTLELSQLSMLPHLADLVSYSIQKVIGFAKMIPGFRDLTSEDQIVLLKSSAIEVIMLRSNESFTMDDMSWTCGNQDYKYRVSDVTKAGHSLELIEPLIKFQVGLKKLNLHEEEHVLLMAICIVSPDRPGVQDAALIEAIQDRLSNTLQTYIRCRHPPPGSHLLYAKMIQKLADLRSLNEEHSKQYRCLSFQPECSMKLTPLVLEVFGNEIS
#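 Reagent solutions, kept cold and dark, are dispensed first; compounds are then pinned in at 23 nl, plates briefly spun, and incubated 2 h at ambient temperature. Inhibition of VDR–SRC2-3 peptide binding is read by fluorescence polarization.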
# FEN1 inh: blocks human flap endonuclease 1. P39748. Recombinant FEN1 flap cleavage, fluorescence, 15 min. Potency, µM (doses to about 114 µM), for inactives: top-dose activity change, negative = inhibition, hits mostly inhibitors. 0.35% of 390,000 active; further: potency means the concentration at half of the fitted maximal effect; on the % scale 0 is the no-effect control and ±100 the full control effect; nearly all actives have a fitted effect of over 65% in size
#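 Steps: FEN1 (10 nM) dispensed; compound added by pin tool; 15 min at room temperature; substrate added to 50 nM final; reads at 0 min and 15 min; data normalized and fitted (four-parameter Hill).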
# PLK1 PBD inh: blocks phosphopeptide binding to human PLK1 polo-box domain; P53350; Plk1 PBD binding of FITC phosphopeptide, fluorescence polarization; Potency, µM, without a hit: max response, negative = inhibition, usual class: inhibitors; 2.8% of 360,000 active; AID 720504; further: potency means the concentration at half of the fitted maximal effect; series mostly up to about 57 µM; on the % scale 0 is the no-effect control and ±100 the full control effect; nearly all actives have a fitted effect of over 65% in size
# * hit, by the source's call; ? = inconclusive; · = no result given; [ ] = another dose, or the depositor's remark. This is a sample that favours compounds with a hit; in the whole collection about 3.7% have one here. Unless noted, the call rests on the fitted dose curve; in most records, active means well fitted curve in the direction sought with a large enough effect; inconclusive means small, poorly fitted or top-dose-only effect, or another doubt; inactive means no such curve, though single readings can be large; an effect the other way counts as inactive or inconclusive.
SMILES,WRN inhibitor,TCR activator,PI5P4Ka inh,VDR inhibitor,FEN1 inh,PLK1 PBD inh
Cc1cc(/C=C2/C(=N)N3C(=NC2=O)SN=C3S(C)(=O)=O)c(C)n1-c1ccccc1F,-12%[57.1 µM],-7%,-62*,?,-9%,?
COc1cc(Cl)c(C)cc1NC(=O)c1c(C)oc2nc(C)nc(N3CCCC3)c12,·,·,·,15%,14%,·
CCOC(=O)c1c(C)oc2nc(C)nc(NCCc3ccc(OCC)c(OCC)c3)c12,·,·,·,-7%,-19%,·
COc1cccc(OC)c1C(=O)Nc1ccc2c(c1)CCCN2S(=O)(=O)c1ccc(C)cc1,-9%,-3%,-15,?,-14%,11µM*
CNc1ccccc1C(C)(C)c1cc(C)[nH]n1,9%,7%,-18,?,?,8.4µM*
Nc1cccc(-c2nnc3n2CCCCC3)c1,7%,0%,-12,-17%,3%,17µM*
COc1ccc(C2c3cc(OC)c(OC)cc3CC(=O)N2c2cccc(C#N)c2)cc1 (centres undefined),·,·,·,15%,-3%,·
O=C(Nc1ccccc1)N(O)c1ccc(Cl)cc1,-27%,1%,-3,28µM*,-3%,-7%
COc1ccccc1Nc1nc2c(s1)CCC2,-2%,-11%,-13,-18%,-5%,27µM*
CCCc1[nH]nc2c1C(c1ccsc1)C(C#N)=C(N)O2 (centres undefined),-10%,-2%,?,-26%,3%,?
Cc1nn(-c2ccccc2)c2c1cc1c(=O)[nH]c(=O)nc-1n2-c1cccc(Cl)c1,·,·,·,-11%,-3%,·
O=C1[C@H]2CCC=C[C@H]2[C@H](c2cccc(Br)c2)N1Cc1ccccc1,-7%,0%[46.1 µM],-53*,?,?,21µM*
CCOC(=O)c1cnc2ccc(C)cc2c1Nc1ccc(N(CC)CC)cc1,·,·,·,-25%,7%,·
CC1=CC(C)(C)N2C(=O)C(=O)c3cc(OC(=O)c4ccco4)cc1c32,-31%,1%,?,?,8%,27µM*
CC(C)CCCC(C)C1CCC2C3CC=C4CC(O)CCC4(C)C3CCC12C (centres undefined),·,·,·,-3%,·,·
Nc1nc(SCC(=O)N2N=C3/C(=C\c4ccco4)CCCC3C2c2ccco2)n[nH]1 (centres undefined),-2%[11.6 µM],4%,?,1%,4%,-7%
NS(=O)(=O)c1ccc(O)c(NC(=O)c2ccc([N+](=O)[O-])o2)c1,?,3%,?,?,2%,4.2µM*
CCc1ccccc1NC(=O)c1ccc(Cn2nc(N3CCN(c4ccccc4)CC3)ccc2=O)o1,·,·,·,1%,10%,·
CN(C)CCCN(C(=O)c1ccc2c(c1)OCCO2)c1nc2ccccc2s1,·,·,·,13%,9%,·
COc1ccc(C2Nc3ccccc3C(=O)N2Cc2ccccc2)cc1COc1ccc([N+](=O)[O-])cc1 (centres undefined),·,·,·,-9%,8%,·
C=CCn1cccc(C(=O)Nc2ccc(OCC)cc2)c1=O,-12%,2%,?,-12%,-2%,24µM*
CC(C)c1ccc(S(=O)(=O)Nc2ccc(O)c(Sc3ncn[nH]3)c2)cc1,2%,4%,-7,-7%,9%,-8%
O=C(CSc1ccc(Cl)cc1)Nn1cnnc1,-34%,3%,·,71µM*,19%,11µM*
O=C(NC(NC(=S)Nc1ccccc1C(=O)O)C(Cl)(Cl)Cl)c1cccc([N+](=O)[O-])c1 (centres undefined),-17%,1%,-26,?,12%,24µM*
O=C(N/N=C/c1cc(Br)c(O)c(Br)c1O)c1cccnc1,-17%,-1%,-59*,-5%,-19%,-19%
SMILES,WRN inhibitor,TCR activator,PI5P4Ka inh,VDR inhibitor,FEN1 inh,PLK1 PBD inh
Cc1c(NC(=S)N/N=C/c2ccc(O)cc2)c(=O)n(-c2ccccc2)n1C,0%,-6%,·,6%,5%,-3%
Nc1ccc(-c2c3ccc(=O)cc-3oc3cc(O)ccc23)cc1C(=O)O,?,-8%,-12,0%,-35%,13µM*
O=C1/C(=C/c2ccc(O)c(O)c2)Oc2cc(O)ccc21,?,-8%,-64*,-11%,?,25%
Cc1ccccc1NC(=O)N1CCC(CN2CCCC2)CC1,·,·,·,8%,19%,·
CCCSc1nnc(NC(=O)CSc2sc3c(O)cc(=O)[nH]c3c2C#N)s1,10µM*,-7%,-72*,-1%,35µM*,17µM*
CCN(CC)CCC(=O)N1c2ccccc2Sc2ccc(C(F)(F)F)cc21,·,·,·,28µM*,·,·
CC1(C)CC(=O)C(Sc2ccccc2)=C(O)C1,-1%,-4%,-2,-14%,-13%,12µM*
CCOc1ccccc1N(C)C(=O)CCS(=O)(=O)c1ccc2c(c1)NC(=O)C(C)S2 (centres undefined),3%,-3%,-24,?,18%,27µM*
COC(=O)C1=C(C)NC(=O)NC1c1ccc(-c2ccccc2Cl)o1 (centres undefined),-4%[57.1 µM],4%,6,2%,-8%,19µM*
CCOc1c(Br)cc(/C=C2\N=C(C)OC2=O)cc1Br,2%,2%,-16,-3%,-3%,-24%
COC(=O)CCS(=O)(=O)c1nc(-c2ccccc2)cc(C(F)(F)F)n1,-3%,0%,·,20µM*,5%,21µM*
COc1ccc(CN2CCCN(S(=O)(=O)c3ccc(Br)cc3)CC2)cc1,-5%,-6%,-1,-23%,-3%,27µM*
CCCC1=NN2C(=N)/C(=C\c3cc(C)n(Cc4ccccc4)c3C)C(=O)N=C2S1,-5%,0%,1,-1%,-4%,?
CCOC(=O)C(CC)Sc1ccc2nnc(-c3cccnc3)n2n1 (centres undefined),2%,·,-17,-13%,-7%,-5%
CNC(=O)c1ccc(Nc2nnc(-c3ccc(C)c(S(=O)(=O)NC(C)(C)C)c3)c3ccccc23)cc1,·,·,·,4%,-23%,·
Cc1ccc(CCNC(=O)c2ccc(CSc3nc4ccncc4n3Cc3ccc(F)cc3)cc2)cc1,·,·,·,7%,-2%,·
O=C(CSc1nccc(=O)[nH]1)N1N=C2/C(=C/c3ccco3)CCCC2C1c1ccco1 (centres undefined),?,-2%,-58*,-10%,-2%,-17%
CC(C)CN1CCc2nc(N3CCN(c4ncccn4)CC3)ncc2C1,·,·,·,19%,15%,·
CCNc1cccc2c1C(=O)N(C)C2=O,-4%,1%,·,-1%,-16%,24µM*
COc1ccc(-n2c(=O)c3ccc(C(=O)NCc4ccc(C)cc4)cc3n(CC(=O)Nc3ccc(F)cc3)c2=O)cc1,·,·,·,-3%,16%,·
O=C(N/N=C/c1ccncc1)NC12CC3CC(CC(C3)C1)C2,-1%,3%,-3,2%,-9%,-2%
Cc1c(OCC(N)=O)ccc2c(-c3ccccc3)cc(=O)oc12,50µM*,5%,-4,5%,?,-18%
Nc1cc([N+](=O)[O-])cc(N)c1N,·,·,·,·,-16%,·
Nc1nonc1-n1nnc(C(=O)N/N=C/c2cccc(Cl)c2)c1CN1CCCC1,-2%,2%,-3,-20%,2%,30µM*
CC(=O)Nc1sc(N/N=C\c2ccccc2Cl)nc1-c1cccs1,-32%[57.1 µM],-2%[46.1 µM],-10,?,-2%,-6%
S=c1[nH]nc(-c2ccc(Cl)cc2Cl)n1-c1ccc2c(c1)OCCO2,-14%,1%,-16,-6%,6%,27µM*
